For 23 compounds, Potency and viability results are on record in PubChem BioAssay (NCATS).

Records with an inconclusive call do not appear. A number with no mark means an inactive call. The source made the active and inactive calls. Calls come from the whole dose curve; as a rule, active = well fitted curve in the direction sought with a large enough effect; inconclusive = small, poorly fitted or top-dose-only effect, or another doubt; inactive = no such curve, though single readings can be large; an effect the other way counts as inactive or inconclusive.

By viability is commonly meant a read-out of living cells in per cent, often relative to untreated cells.

Assay [1] can be described thus: Quantitative High-Throughput drug screen in 47 multiple myeloma cell lines against the NCATS MIPE library collection: NCIH929_DSMZ cell viability assay (AID 1918978). Note: nearly all actives have a fitted effect of over 35% in size. Note: potency is the fitted concentration of half-maximal effect. The method, boiled down:
(§1)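 500 cells/well per myeloma line exposed to pinned MIPE 4.0 compounds for 48 h at 37 °C, 5% CO2. Viability read as ATP by CellTiter-Glo luminescence, normalised to DMSO-only (100%) and media-only (0%) wells.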

Assay [2] can be described thus: Quantitative High-Throughput drug screen in 47 multiple myeloma cell lines against the NCATS MIPE library collection: OCIMY1_PLB cell viability assay (AID 1918979). Note: nearly all actives have a fitted effect of over 35% in size. Put shortly:
as §1

The nature of assay [3]: Quantitative High-Throughput drug screen in 47 multiple myeloma cell lines against the NCATS MIPE library collection: MM1R_ATCC cell viability assay (AID 1918981). Note: nearly all actives have a fitted effect of over 35% in size. Note: potency is the fitted concentration of half-maximal effect. Put shortly: as §1
A short description of assay [4]: Quantitative High-Throughput drug screen in 47 multiple myeloma cell lines against the NCATS MIPE library collection: L363_DSMZ cell viability assay (AID 1918984). Note: nearly all actives have a fitted effect of over 40% in size. Note: potency is the fitted concentration of half-maximal effect. Put shortly:
as §1

Assay [5] in a line: Quantitative High-Throughput drug screen in 47 multiple myeloma cell lines against the NCATS MIPE library collection: KMS34_JCRB cell viability assay (AID 1918985). Note: nearly all actives have a fitted effect of over 40% in size. Note: potency is the fitted concentration of half-maximal effect. The method, boiled down:
as §1

Assay [6] can be described thus: Quantitative High-Throughput drug screen in 47 multiple myeloma cell lines against the NCATS MIPE library collection: OPM1_PLB cell viability assay (AID 1918989). Note: nearly all actives have a fitted effect of over 40% in size. Note: potency is the fitted concentration of half-maximal effect. The method, boiled down: as §1
The nature of assay [7]: Quantitative High-Throughput drug screen in 47 multiple myeloma cell lines against the NCATS MIPE library collection: SKMM1_PLB cell viability assay (AID 1919863). Note: nearly all actives have a fitted effect of over 35% in size. Note: potency is the fitted concentration of half-maximal effect. To be noted: SKMM1 myeloma viability, CellTiter-Glo ATP, 48 h; viability: active compounds read low. The method, boiled down: as §1
For orientation: In ATP-based viability assays light output follows the ATP content of the culture.

Assay [8] is described as follows: Quantitative High-Throughput drug screen in 47 multiple myeloma cell lines against the NCATS MIPE library collection: U266_ATCC cell viability assay (AID 1919864). Note: nearly all actives have a fitted effect of over 35% in size. Note: potency is the fitted concentration of half-maximal effect. The method, boiled down: as §1
A short description of assay [9]: Quantitative High-Throughput drug screen in 47 multiple myeloma cell lines against the NCATS MIPE library collection: MM1S_ATCC cell viability assay (AID 1918980). Note: nearly all actives have a fitted effect of over 45% in size. Note: potency is the fitted concentration of half-maximal effect. The method, boiled down: as §1
The nature of assay [10]: Quantitative High-Throughput drug screen in 47 multiple myeloma cell lines against the NCATS MIPE library collection: KMS28PE_JCRB cell viability assay (AID 1918983). Note: nearly all actives have a fitted effect of over 35% in size. Note: potency is the fitted concentration of half-maximal effect. Put shortly:
as §1

A short description of assay [11]: Quantitative High-Throughput drug screen in 47 multiple myeloma cell lines against the NCATS MIPE library collection: LP1_DSMZ cell viability assay (AID 1918982). Note: nearly all actives have a fitted effect of over 35% in size. Note: potency is the fitted concentration of half-maximal effect. Put shortly: as §1
Assay [12] can be described thus: Quantitative High-Throughput drug screen in 47 multiple myeloma cell lines against the NCATS MIPE library collection: OCIMY5_PLB cell viability assay (AID 1918988). Note: nearly all actives have a fitted effect of over 65% in size. Note: potency is the fitted concentration of half-maximal effect. The method, boiled down: as §1
Assay [13] is described as follows: Quantitative High-Throughput drug screen in 47 multiple myeloma cell lines against the NCATS MIPE library collection: MOLP8_DSMZ cell viability assay (AID 1918977). Note: nearly all actives have a fitted effect of over 45% in size. Put shortly: as §1
Assay [14] can be described thus: Quantitative High-Throughput drug screen in 47 multiple myeloma cell lines against the NCATS MIPE library collection: OCIMY7_PLB cell viability assay (AID 1918987). Note: potency is the fitted concentration of half-maximal effect; nearly all actives have a fitted effect of over 65% in size. The conditions noted are these: OCI-MY7 myeloma viability, CellTiter-Glo ATP, 48 h; viability (% of DMSO): at 45.8 µM (top of the series). The method, boiled down: as §1
Assay [15] is described as follows: Quantitative High-Throughput drug screen in 47 multiple myeloma cell lines against the NCATS MIPE library collection: MMM1_PLB cell viability assay (AID 1918976). The method, boiled down: as §1
Assay [16] can be described thus: Quantitative High-Throughput drug screen in 47 multiple myeloma cell lines against the NCATS MIPE library collection: KMS26_JCRB cell viability assay (AID 1918975). Note: nearly all actives have a fitted effect of over 45% in size. The method, boiled down:
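Myeloma cells (500 per well) were exposed to MIPE 4.0 compounds by pin transfer and incubated 48 hours at 37C, 5% CO2. Viability was read as ATP by CellTiter-Glo luminescence, normalised to DMSO (100%) and media-only (0%) wells.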

`O=c1cc(-c2ccccc2)oc2cc(O)cc(O)c12`: the Potency result in assay [1], in assay [2], in assay [3], in [5], in [6] and in assay [8] was “inactive” each time. Also, the Potency in assay [4] was 16.6 µM (active). In addition, in [7], the viability was 139%.

Consider `CCC(CC)[C@H](NC(C)=O)[C@@H]1[C@H](O)[C@@H](C(=O)O)C[C@@H]1N=C(N)N`, for which the Potency result in [2], in assay [9], in assay [10], in [4], in [5] and in assay [6] was “inactive” in each case.

With `NC(=O)c1cccc2[nH]c(-c3ccc([C@H]4CCCN4)cc3F)nc12`, the Potency result in assay [2], in [11] and in assay [10] was “inactive” throughout. Moreover, the Potency was 14.8 µM (active) in assay [4], 20.9 µM (active) in assay [12] and 14.8 µM (active) in [6].

Consider `C=C1C(=O)OC(CCCCCCCC)C1C(=O)O` (configuration not stated), for which the Potency entry in assay [13], in [10], in assay [4] and in [5] was “inactive” throughout. Besides, the Potency in [6] is 20.9 µM (active).

Turning to `Cc1nnc(C(C)C)n1C1C[C@H]2CC[C@@H](C1)N2CC[C@H](NC(=O)C1CCC(F)(F)CC1)c1ccccc1` (some centres not stated), the Potency entry in assay [13], in assay [3], in assay [11], in assay [10], in assay [4] and in assay [12] was “inactive” throughout. Further, the Potency entry in assay [6] is “inactive”. In addition, the Potency is 9.35 µM (active) in assay [1] and 1.05 µM (active) in assay [9]. In addition, the viability in [7] is 147%.

For the compound `CC1(C)Cc2c(sc(NC(=S)NC(=O)c3ccccc3)c2C(=O)O)CO1`, the Potency result in assay [2], in [3], in assay [10], in [5] and in assay [6] was “inactive” throughout. Also, in [9], the Potency was 18.7 µM (active).

For the compound `Cc1c[nH]c(C=C2C(=O)Nc3ccccc32)c1CCC(=O)O`, the Potency entry in assay [1], in assay [2] and in assay [4] was “inactive” throughout. In addition, the results for the Potency in [10], in assay [12] and in [6] were 23.5 µM (active), 20.9 µM (active) and 0.833 µM (active), respectively.

Regarding `COc1cc(N2CCC(N3CCN(C)CC3)CC2)ccc1Nc1ncc(Cl)c(Nc2ccccc2S(=O)(=O)C(C)C)n1`, the Potency result in assay [2] was “inactive”. Further, the Potency in assay [14] is 0.264 µM (active).

Turning to `O=C1C[C@@H](c2ccc(O)cc2)Oc2cc(O)cc(O)c21`, the values for the Potency in [15] and in assay [9] were 1.48 µM (active) and 10.5 µM (active), respectively. Moreover, the Potency result in assay [13], in assay [2], in assay [3] and in assay [6] was “inactive” throughout.

In the case of `CCc1ccc(C=C2SC(=S)NC2=O)cc1`, the Potency entry in [13], in [1], in [2], in assay [11], in [10] and in assay [12] was “inactive” each time. Besides, the Potency result in assay [6] was “inactive”.

Turning to `CC=CCC(C)C(O)C1C(=O)NC(CC)C(=O)N(C)CC(=O)N(C)C(CC(C)C)C(=O)NC(C(C)C)C(=O)N(C)C(CC(C)C)C(=O)NC(C)C(=O)NC(C)C(=O)N(C)C(CC(C)C)C(=O)N(C)C(CC(C)C)C(=O)N(C)C(C(C)C)C(=O)N1C` (configuration not stated), the Potency result in assay [9] and in assay [8] was “inactive” in each case.

As for `O=C(Nc1ccccc1Br)N[C@@H]1CCN(c2ccc(C(F)(F)F)cn2)C1`, the Potency in assay [15] was 23.5 µM (active). In addition, the Potency entry in assay [13], in assay [1], in assay [2], in assay [4] and in assay [5] was “inactive” throughout.

Consider `COc1ccc2c(Oc3ccc(NC(=O)c4c(C)n(CC(C)(C)O)n(-c5ccccc5)c4=O)nc3)ccnc2c1`, for which the Potency entry in [1], in assay [2], in assay [3], in assay [11], in assay [5] and in assay [6] was “inactive” in each case. Besides, in [12], the Potency was 26.4 µM (active).

As to `CCOC(CN1C(=O)[C@](CC(=O)Nc2ccc(C)cc2)(NC(=O)Nc2ccc(C)cc2)c2ccccc21)OCC`, the Potency in assay [15] is 23.5 µM (active); in assay [12], 26.4 µM (active). The Potency entry in [13] was “inactive”. Also, the viability in assay [7] was 93.3%.

For the compound `COc1ccc(Cc2ccc(NC(N)=O)cc2)cc1-c1cccc(Cl)c1`, the Potency result in assay [16], in assay [2], in [10], in assay [5] and in [6] was “inactive” throughout. Further, the Potency in [1] is 16.6 µM (active); in assay [8], 8.33 µM (active).

`Clc1cc(Cl)cc(CNc2ncncc2-c2ccc3c(c2)OCO3)c1`: the Potency result in [13] and in assay [8] was “inactive” in each case. In addition, the Potency is 4.69 µM (active) in assay [14], 20.9 µM (active) in [12], 20.9 µM (active) in [6] and 16.6 µM (active) in assay [7].

With `O=c1cc(-c2ccccc2)oc2cc(O)c(O)c(O)c12`, the Potency in [15] is 23.5 µM (active); in assay [9], 18.7 µM (active); in assay [3], 23.5 µM (active); in assay [6] it was 11.8 µM (active); in assay [7], 18.7 µM (active). Besides, the Potency entry in assay [4] was “inactive”.

As for `Cc1cccc(Nc2nc(-c3ccncc3)cs2)c1`, the Potency was 18.7 µM (active) in [4] and 14.8 µM (active) in assay [6]. For the same compound, the Potency entry in assay [8] is “inactive”.

As for `CC1(C)O[C@H]2C[C@@H]3[C@H]4CCC5=CC(=O)C=C[C@]5(C)[C@@]4(F)[C@@H](O)C[C@]3(C)[C@]2(C(=O)CO)O1`, the Potency result in [16], in [2], in [10], in assay [6] and in assay [8] was “inactive” each time. Besides, the Potency is 26.4 µM (active) in assay [1], 0.0132 µM (active) in assay [9], 0.0132 µM (active) in assay [11] and 0.0118 µM (active) in assay [5]. The viability in [7] is 108%.

In the case of `N[C@@]1(C(=O)O)CS(=O)(=O)[C@H]2[C@H](C(=O)O)[C@H]21`, the Potency entry in assay [13], in assay [2] and in assay [5] was “inactive” in each case. Further, the Potency in [9] was 3.72 µM (active); in assay [8], 4.18 µM (active).

On to `O=c1c(-c2ccc(O)cc2)coc2cc(OC3O[C@H](CO)[C@H](O)[C@H](O)[C@H]3O)cc(O)c12` (some centres not stated), for which the Potency in assay [15] was 18.7 µM (active); in assay [1], 2.09 µM (active); in [9] it was 4.18 µM (active); in assay [3], 16.6 µM (active); in assay [14] it was 1.48 µM (active); in [12], 1.48 µM (active). The Potency in assay [6] is 7.43 µM (active); in assay [8] it was 8.33 µM (active). In [2], the Potency result is “inactive”.

Consider `CC(C)[C@H](CO)Nc1nc(Nc2ccc(C(=O)O)c(Cl)c2)c2ncn(C(C)C)c2n1`, for which the Potency in assay [15] was 23.5 µM (active); in assay [1] it was 23.5 µM (active); in [10] it was 37.2 µM (active); in assay [6], 10.5 µM (active).

In the case of `CC(C)(C)C(=O)Oc1ccc2c(c1)nc(NC(=O)c1cccc([N+](=O)[O-])c1)n2CCCO`, the Potency entry in assay [16], in assay [2] and in assay [6] was “inactive” each time. The Potency was 13.2 µM (active) in assay [15], 23.5 µM (active) in assay [9] and 18.7 µM (active) in assay [12].
